# From PubChem BioAssay (NCATS)
# Inconclusive results are not listed. Active and inactive are the calls of the source. Unless noted, calls follow the shape of the dose curve; as a rule, active = well fitted curve in the direction sought with a large enough effect; inconclusive = small, poorly fitted or top-dose-only effect, or another doubt; inactive = no such curve, though single readings can be large; an effect the other way counts as inactive or inconclusive.
# Legend:
# [1] = qHTS drug screen for cell cycle checkpoint inhibitors in PARPi-resistant BRCA-mutant ovarian cancer cell lines. (AID 1963452; calls by dose curve); conditions: PEO1/OlaR viability, CellTiter-Glo luminescence, 96 h, stronger effect = lower value
# Outline: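 PEO1, PEO4 and PEO1/OlaR ovarian cancer cells, 600 per well, exposed 96 h at 37C to a dilution series. Viability read by CellTiter-Glo luminescence, normalized to DMSO and empty wells; activity summarized as Z-AUC.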
# [2] = qHTS profiling for inhibitors of Plasmodium falciparum proliferation (AID 504749); also: nearly all actives have a fitted effect of over 60% in size; also: potency is read from the fitted curve at half-maximal effect;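 as to activity, negative = inhibition: 0% = DMSO vehicle and full inhibition = artemisinin control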; conditions: P. falciparum in erythrocytes, SYBR Green DNA, 72 h
# Outline: (§1)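 Each compound contacts P. falciparum-infected red blood cells for 72 h at 37 C; lysis buffer (Tris, EDTA, saponin, Triton X, SYBR Green I) is added and fluorescence measured next morning; values normalized to controls.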
# 3D7 = test: as above; conditions: P. falciparum in erythrocytes, SYBR Green DNA, 72 h; series mostly up to 28.7 µM
# Outline: as §1
# [3] = qHTS for identification of novel therapeutic agents for treatment of microphthalmiaassociated transcription factor (MiT) renal cell carcinoma (RCC) (AID 1963991); conditions: CellTiter-Glo, 48 h, stronger effect = lower value
# Outline: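 Curves over 11 concentrations were fitted to CellTiter-Glo luminescence, scaled between empty wells (0%) and DMSO (100%) viability. Cells were UOK109, UOK124 and UOK145 TFE3-fusion RCC lines at 500/well, exposed 48 hours at 37 C.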
# [4] = target: Cytochrome P450 1A2 (Homo sapiens) (UniProt P05177); test: qHTS for inhibitors of CYPIA2 against the NCATS DSHEA and TCM libraries (AID 1919976); conditions: recombinant CYP1A2 enzyme activity, luminescence; also: potency is read from the fitted curve at half-maximal effect
# Chain of Cytochrome P450 1A2 (Homo sapiens) (P05177 whole entry, looked up): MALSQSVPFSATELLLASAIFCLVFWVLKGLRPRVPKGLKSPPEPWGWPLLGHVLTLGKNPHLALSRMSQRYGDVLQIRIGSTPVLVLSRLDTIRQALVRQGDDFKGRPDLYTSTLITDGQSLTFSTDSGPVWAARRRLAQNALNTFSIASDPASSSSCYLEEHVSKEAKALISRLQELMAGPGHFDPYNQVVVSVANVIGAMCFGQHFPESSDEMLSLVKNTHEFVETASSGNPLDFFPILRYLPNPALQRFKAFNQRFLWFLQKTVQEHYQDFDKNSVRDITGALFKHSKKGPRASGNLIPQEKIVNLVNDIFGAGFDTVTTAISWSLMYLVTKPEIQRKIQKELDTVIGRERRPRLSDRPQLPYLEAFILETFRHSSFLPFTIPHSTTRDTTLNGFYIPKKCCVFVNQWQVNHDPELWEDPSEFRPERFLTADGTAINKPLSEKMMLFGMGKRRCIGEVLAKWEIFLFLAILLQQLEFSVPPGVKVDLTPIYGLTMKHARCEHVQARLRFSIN
# Outline: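 Enzyme and pro-luciferin substrate, or substrate alone as no-enzyme background, are pre-incubated with test samples for 15 min at room temperature. NADPH regeneration system (1x final) initiates a 30-45 min dark reaction; luciferase detection reagent follows before luminescence reading.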
# [5] = KB-8-5-11 P-gp reporter qHTS against the NCATS DSHEA and TCM libraries (AID 1919977); conditions: KB-8-5-11 cells; series mostly up to 26.1 µM; also: 0% is about no effect
# Outline: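 CellTiter-Glo luminescence measured viability after ~72 h exposure (37C, 5% CO2) of KB-8-5-11 cervical adenocarcinoma cells overexpressing P-gp. Colchicine was omitted during assay. Substances were tested as titrations.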
# [6] = qHTS Counterscreen for compound interference against the NCATS DSHEA and TCM libraries (AID 1919978); conditions: firefly luciferase detection reagent interference, luminescence;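 also: compounds preincubated with 1 µM D-luciferin or buffer before detection reagent; % of control where 0% means no effect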
# Outline: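 With 1 uM D-luciferin or phosphate buffer only, compounds at final 19.5 nM–39.8 uM were incubated for 15 min at room temperature. Luciferase detection reagent was then added, and luminescence was measured after a further 30 min at room temperature.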
# [7] = Dual reporter qHTS for agonist of Pregnane X Receptor (hPXR) against the NCATS DSHEA and TCM libraries: Fluorescence readout (AID 1920058); conditions: PXR dual reporter cells; series mostly up to 40 µM; also: 0% is about no effect
# Outline: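 Cells were plated at 2000 per well and allowed to attach for 5 h. Test substances were pinned in and incubated roughly 24 h. CellTiter-Fluor was then added and fluorescence measured after 1 h.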
# [8] = target: Nuclear receptor subfamily 1 group I member 2 (Homo sapiens) (UniProt O75469); test: Dual reporter qHTS for antagonist of Pregnane X Receptor (hPXR) against the NCATS DSHEA and TCM libraries: Luminescence Readout (AID 1920060); conditions: hPXR dual reporter cells, luciferase luminescence, antagonist mode; series mostly up to 40 µM;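 also: HepG2 cells carrying hPXR luciferase reporter stimulated with rifampicin at 2 µM; 0% is about no effect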
# Chain of Nuclear receptor subfamily 1 group I member 2 (Homo sapiens) (O75469 whole entry, looked up): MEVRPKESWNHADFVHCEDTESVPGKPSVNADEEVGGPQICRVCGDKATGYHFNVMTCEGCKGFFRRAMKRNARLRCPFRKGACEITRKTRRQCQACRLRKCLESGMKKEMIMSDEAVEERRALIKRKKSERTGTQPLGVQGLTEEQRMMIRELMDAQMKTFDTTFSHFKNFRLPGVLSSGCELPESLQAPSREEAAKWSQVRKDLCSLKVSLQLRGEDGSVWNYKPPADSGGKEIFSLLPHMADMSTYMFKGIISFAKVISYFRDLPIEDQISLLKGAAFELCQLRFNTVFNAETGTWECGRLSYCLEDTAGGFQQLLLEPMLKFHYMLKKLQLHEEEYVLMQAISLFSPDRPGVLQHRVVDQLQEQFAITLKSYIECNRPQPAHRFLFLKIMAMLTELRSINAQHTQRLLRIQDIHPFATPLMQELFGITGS
# Outline: (§2)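 In antagonist mode, 2 uM rifampicin was added to hPXR-Luc HepG2 cells alongside test substances, incubated 24 h at 37 C; luminescence gave reporter activity, and CellTiter-Fluor fluorescence (405/540 nm) gave viability.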
# [9] = Dual reporter qHTS for antagonist of Pregnane X Receptor (hPXR) against the NCATS DSHEA and TCM libraries: Fluorescence Readout (AID 1920061); conditions: PXR dual reporter cells, antagonist mode; series mostly up to 40 µM; also: 0% is about no effect
# Outline: as §2
# [10] = measured here: PEO1 parental Z-AUC
# [11] = at 12.8 µM (top of the series), parasite line A
# [12] = at 12.8 µM (top of the series), parasite line B
# [13] = TFE3-RCC UOK109 viability, measured here: UOK109 Z-AUC
# [14] = TFE3-RCC viability, measured here: UOK124 Z-AUC
# [15] = TFE3-RCC viability, measured here: UOK145 Z-AUC
# [16] = at 28.7 µM (top of the series), parasite line A
# [17] = at 28.7 µM (top of the series), parasite line B
structure (smiles),measurement,setting,value
O=C(O)C(=O)c1cn(Cc2ccccc2)c2ccc(-c3ccc(OC(F)(F)F)cc3)cc12,Z-AUC,[1],-0.0319 (inactive)
same,Z-AUC,[1]; [10],0.702
same,Z-AUC,[1]; measured here: PEO4 Z-AUC,0.863
O=P1(NCCCl)OCCCN1CCCl (centres undefined),Z-AUC,[1],0.293 (inactive)
same,Z-AUC,[1]; [10],-0.297
same,Z-AUC,[1]; measured here: PEO4 Z-AUC,-0.293
same,"activity, negative = inhibition",[2]; [11],-2.67% (inactive)
same,"activity, negative = inhibition",[2]; [12],0.405% (inactive)
same,Potency,3D7,inactive
COC[C@@H](NC(C)=O)C(=O)NCc1ccccc1,Z-AUC,[1],-0.757 (inactive)
same,Z-AUC,[1]; [10],0.116
same,Z-AUC,[1]; measured here: PEO4 Z-AUC,-0.684
same,z-score,[3]; [13],-0.0332
same,z-score,[3]; [14],0.828
same,z-score,[3]; [15],0.367
Cn1c(CCCC(=O)O)nc2cc(N(CCCl)CCCl)ccc21,Z-AUC,[1],2 (inactive)
same,Z-AUC,[1]; [10],1.56
same,Z-AUC,[1]; measured here: PEO4 Z-AUC,2.09
same,z-score,[3]; [13],1.39
same,z-score,[3]; [14],2.59
same,z-score,[3]; [15],0.899
same,"activity, negative = inhibition",[2]; [16],-26.2% (inactive)
same,"activity, negative = inhibition",[2]; [17],3.04% (inactive)
same,Potency,3D7,inactive
N[C@@H](Cc1ccc(N(CCCl)CCCl)cc1)C(=O)O,Z-AUC,[1],-0.14 (inactive)
same,Z-AUC,[1]; [10],-0.257
same,Z-AUC,[1]; measured here: PEO4 Z-AUC,-0.0487
C#CCN(C)[C@H](C)Cc1ccccc1,Z-AUC,[1],0.853 (inactive)
same,Z-AUC,[1]; [10],0.381
same,Z-AUC,[1]; measured here: PEO4 Z-AUC,0.551
same,z-score,[3]; [13],0.064
same,z-score,[3]; [14],-0.193
same,z-score,[3]; [15],0.147
CN(C)[C@@H]1C(=O)C(C(N)=O)=C(O)[C@@]2(O)C(=O)C3=C(O)c4c(O)cccc4[C@@](C)(O)[C@H]3C[C@@H]12,Z-AUC,[1],1.23 (inactive)
same,Z-AUC,[1]; [10],0.408
same,Z-AUC,[1]; measured here: PEO4 Z-AUC,1.42
same,z-score,[3]; [13],1.21
same,z-score,[3]; [14],0.89
same,z-score,[3]; [15],1.72
C[C@]12CCC(=O)C(O)=C1CC[C@@H]1[C@@H]2CC[C@]2(C)C(=O)CC[C@@H]12,Z-AUC,[1],0.873 (inactive)
same,Z-AUC,[1]; [10],1.02
same,Z-AUC,[1]; measured here: PEO4 Z-AUC,1.06
CC(C)=CCOc1c2occc2cc2ccc(=O)oc12,Potency,[4],1.26 µM (active)
same,outcome,[5],inactive
same,max response,[6],2.08% (inactive)
same,outcome,[7],inactive
same,outcome,[8],inactive
same,outcome,[9],inactive
CN(C)CCN(C)CCc1ccc(Cl)c(Cl)c1,Z-AUC,[1],1.45 (inactive)
same,Z-AUC,[1]; [10],1.36
same,Z-AUC,[1]; measured here: PEO4 Z-AUC,1.58
O=C1CC[C@@]2(O)[C@H]3Cc4ccc(O)c5c4[C@@]2(CCN3CC2CC2)[C@H]1O5,Z-AUC,[1],-0.771 (inactive)
same,Z-AUC,[1]; [10],-0.291
same,Z-AUC,[1]; measured here: PEO4 Z-AUC,-0.633
same,z-score,[3]; [13],0.814
same,z-score,[3]; [14],0.454
same,z-score,[3]; [15],1.09
N[C@@H]1C[C@H]1c1ccccc1,Z-AUC,[1],0.628 (inactive)
same,Z-AUC,[1]; [10],1.13
same,Z-AUC,[1]; measured here: PEO4 Z-AUC,0.895
COc1ccc(C(=O)c2c(C)n(CCN3CCOCC3)c3ccccc23)cc1,Z-AUC,[1],0.0561 (inactive)
same,Z-AUC,[1]; [10],-0.45
same,Z-AUC,[1]; measured here: PEO4 Z-AUC,-1.01
same,z-score,[3]; [13],0.603
same,z-score,[3]; [14],0.604
same,z-score,[3]; [15],0.655
same,"activity, negative = inhibition",[2]; [16],-0.832% (inactive)
same,"activity, negative = inhibition",[2]; [17],8.06% (inactive)
same,Potency,3D7,inactive
NN=C(N)N,Z-AUC,[1],0.673 (inactive)
same,Z-AUC,[1]; [10],0.529
same,Z-AUC,[1]; measured here: PEO4 Z-AUC,0.584
same,"activity, negative = inhibition",[2]; [16],-1.43% (inactive)
same,"activity, negative = inhibition",[2]; [17],11.2% (inactive)
same,Potency,3D7,inactive
Fc1ccc(C(OCCN2CCN(CCCc3ccccc3)CC2)c2ccc(F)cc2)cc1,Z-AUC,[1],0.198 (inactive)
same,Z-AUC,[1]; [10],-0.0312
same,Z-AUC,[1]; measured here: PEO4 Z-AUC,-0.0118
same,Potency,[2]; parasite line A,8.91 µM (active)
same,Potency,[2]; parasite line B,11.2 µM (active)
same,Potency,3D7,8.91 µM (active)
COC[C@H]1OC(=O)c2coc3c2[C@@]1(C)C1=C(C3=O)C2CCC(=O)[C@@]2(C)C[C@H]1OC(C)=O (some centres undefined),Z-AUC,[1],0.865 (inactive)
same,Z-AUC,[1]; [10],0.666
same,Z-AUC,[1]; measured here: PEO4 Z-AUC,0.563
C=C(C)[C@H]1Cc2c(ccc3c2O[C@@H]2COc4cc(OC)c(OC)cc4[C@@H]2C3=O)O1,Z-AUC,[1],-1.61 (inactive)
same,Z-AUC,[1]; [10],-2.63
same,Z-AUC,[1]; measured here: PEO4 Z-AUC,-1.87
same,"activity, negative = inhibition",[2]; [16],-0.828% (inactive)
same,"activity, negative = inhibition",[2]; [17],-4.67% (inactive)
same,Potency,3D7,inactive
CNCC(O)c1ccc(O)cc1 (centres undefined),Z-AUC,[1],-0.876 (inactive)
same,Z-AUC,[1]; [10],-0.301
same,Z-AUC,[1]; measured here: PEO4 Z-AUC,-0.927
same,z-score,[3]; [13],0.0605
same,z-score,[3]; [14],0.435
same,z-score,[3]; [15],-0.102
NCC1(CC(=O)O)CCCCC1,Z-AUC,[1],0.463 (inactive)
same,Z-AUC,[1]; [10],0.917
same,Z-AUC,[1]; measured here: PEO4 Z-AUC,-0.172
same,z-score,[3]; [13],0.318
same,z-score,[3]; [14],0.516
same,z-score,[3]; [15],-0.0302
same,"activity, negative = inhibition",[2]; [11],5.08% (inactive)
same,"activity, negative = inhibition",[2]; [12],1.35% (inactive)
same,Potency,3D7,inactive
Cn1cc(C2=C(c3cn(C4CCN(Cc5ccccn5)CC4)c4ccccc34)C(=O)NC2=O)c2ccccc21,Z-AUC,[1],-0.351 (inactive)
same,Z-AUC,[1]; [10],0.347
same,Z-AUC,[1]; measured here: PEO4 Z-AUC,0.154
Cc1sc2c(c1C)C(c1ccc(Cl)cc1)=N[C@@H](CC(=O)OC(C)(C)C)c1nnc(C)n1-2,Z-AUC,[1],-0.873 (inactive)
same,Z-AUC,[1]; [10],-0.421
same,Z-AUC,[1]; measured here: PEO4 Z-AUC,-0.731
CNC(=O)c1ccc(N2C(=S)N(c3ccc(C#N)c(C(F)(F)F)c3)C(=O)C23CCC3)cc1F,Z-AUC,[1],1.87 (inactive)
same,Z-AUC,[1]; [10],1.38
same,Z-AUC,[1]; measured here: PEO4 Z-AUC,1.39
C=C1C[C@@H]2[C@H](CC[C@]3(C)C(=O)CC[C@@H]23)[C@@]2(C)C=CC(=O)C=C12,Z-AUC,[1],1.28 (inactive)
same,Z-AUC,[1]; [10],0.968
same,Z-AUC,[1]; measured here: PEO4 Z-AUC,1.01
O=c1c(O)c(-c2ccc(O)c(O)c2)oc2cc(O)cc(O)c12,outcome,[5],inactive
CC(C)CC(N(C)C)C1(c2ccc(Cl)cc2)CCC1 (centres undefined),Z-AUC,[1],0.505 (inactive)
same,Z-AUC,[1]; [10],0.684
same,Z-AUC,[1]; measured here: PEO4 Z-AUC,0.647
same,"activity, negative = inhibition",[2]; [16],6.97% (inactive)
same,"activity, negative = inhibition",[2]; [17],4.99% (inactive)
same,Potency,3D7,inactive
